For assay [1], the target named is T1, Inhibitor of nuclear factor kappa-B kinase subunit epsilon (Homo sapiens) (UniProt Q14164).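 Further: reported values are averaged percent inhibition figures against human IKKε.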
T1 sequence (whole entry): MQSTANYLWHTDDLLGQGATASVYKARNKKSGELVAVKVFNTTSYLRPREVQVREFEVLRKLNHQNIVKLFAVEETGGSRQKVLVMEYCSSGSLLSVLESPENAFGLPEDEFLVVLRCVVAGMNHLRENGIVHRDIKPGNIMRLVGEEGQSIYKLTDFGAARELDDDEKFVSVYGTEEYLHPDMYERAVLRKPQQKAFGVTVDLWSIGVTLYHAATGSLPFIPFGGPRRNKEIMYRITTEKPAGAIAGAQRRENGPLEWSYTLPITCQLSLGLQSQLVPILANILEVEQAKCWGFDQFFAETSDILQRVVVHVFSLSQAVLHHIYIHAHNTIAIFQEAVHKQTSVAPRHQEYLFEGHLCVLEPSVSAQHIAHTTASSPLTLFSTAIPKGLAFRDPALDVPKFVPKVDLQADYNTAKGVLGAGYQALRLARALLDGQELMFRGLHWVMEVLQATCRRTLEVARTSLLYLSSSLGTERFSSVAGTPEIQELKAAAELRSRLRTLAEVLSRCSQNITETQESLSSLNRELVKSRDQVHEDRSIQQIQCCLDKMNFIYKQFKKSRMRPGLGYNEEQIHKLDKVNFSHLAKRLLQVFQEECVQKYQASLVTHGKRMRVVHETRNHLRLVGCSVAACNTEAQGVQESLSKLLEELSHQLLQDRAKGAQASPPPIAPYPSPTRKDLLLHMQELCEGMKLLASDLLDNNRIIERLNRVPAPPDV
Particulars: at 1 µM.

Assay [2] addresses T2, Serine/threonine-protein kinase Nek1 (Homo sapiens) (UniProt Q96PY6).
T2 sequence (whole entry): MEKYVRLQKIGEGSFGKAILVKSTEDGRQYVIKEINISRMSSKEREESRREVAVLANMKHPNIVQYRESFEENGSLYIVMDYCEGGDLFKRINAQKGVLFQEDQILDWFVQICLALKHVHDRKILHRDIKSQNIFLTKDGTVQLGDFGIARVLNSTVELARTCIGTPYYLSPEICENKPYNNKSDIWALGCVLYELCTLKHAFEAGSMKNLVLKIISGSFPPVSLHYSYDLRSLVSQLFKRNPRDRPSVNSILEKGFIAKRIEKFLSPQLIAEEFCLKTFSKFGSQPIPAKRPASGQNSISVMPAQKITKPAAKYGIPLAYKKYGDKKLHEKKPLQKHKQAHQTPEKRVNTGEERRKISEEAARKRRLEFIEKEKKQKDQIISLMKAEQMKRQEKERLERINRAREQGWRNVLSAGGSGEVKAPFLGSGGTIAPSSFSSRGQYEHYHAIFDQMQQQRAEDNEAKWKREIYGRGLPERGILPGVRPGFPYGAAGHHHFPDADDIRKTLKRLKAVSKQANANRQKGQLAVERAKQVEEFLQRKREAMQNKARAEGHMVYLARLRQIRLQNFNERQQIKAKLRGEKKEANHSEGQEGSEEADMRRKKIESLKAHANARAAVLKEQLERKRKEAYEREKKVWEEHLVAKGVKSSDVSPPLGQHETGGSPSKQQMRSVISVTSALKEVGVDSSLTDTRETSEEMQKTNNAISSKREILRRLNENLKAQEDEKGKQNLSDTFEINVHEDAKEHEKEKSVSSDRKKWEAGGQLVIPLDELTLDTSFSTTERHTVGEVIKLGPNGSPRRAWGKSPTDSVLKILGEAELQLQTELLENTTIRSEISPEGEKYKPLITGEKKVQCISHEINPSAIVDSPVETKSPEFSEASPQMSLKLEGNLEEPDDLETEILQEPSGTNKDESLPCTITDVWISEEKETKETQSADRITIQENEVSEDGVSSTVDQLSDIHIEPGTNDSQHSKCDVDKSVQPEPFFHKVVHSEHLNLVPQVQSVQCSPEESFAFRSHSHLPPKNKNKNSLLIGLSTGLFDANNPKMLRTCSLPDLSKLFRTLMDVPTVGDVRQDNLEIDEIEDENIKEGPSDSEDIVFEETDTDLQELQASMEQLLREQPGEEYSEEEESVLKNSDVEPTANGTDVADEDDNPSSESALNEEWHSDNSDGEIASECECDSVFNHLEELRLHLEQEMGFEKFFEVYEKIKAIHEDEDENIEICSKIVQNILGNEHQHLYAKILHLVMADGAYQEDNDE
Particulars: at 0.1 µM.

Assay [3] deals with T2, Serine/threonine-protein kinase Nek1 (Homo sapiens). Particulars: at 1 µM.
The target in assay [4] is T3, Serine/threonine-protein kinase Nek2 (Homo sapiens) (UniProt P51955).
T3 sequence (whole entry): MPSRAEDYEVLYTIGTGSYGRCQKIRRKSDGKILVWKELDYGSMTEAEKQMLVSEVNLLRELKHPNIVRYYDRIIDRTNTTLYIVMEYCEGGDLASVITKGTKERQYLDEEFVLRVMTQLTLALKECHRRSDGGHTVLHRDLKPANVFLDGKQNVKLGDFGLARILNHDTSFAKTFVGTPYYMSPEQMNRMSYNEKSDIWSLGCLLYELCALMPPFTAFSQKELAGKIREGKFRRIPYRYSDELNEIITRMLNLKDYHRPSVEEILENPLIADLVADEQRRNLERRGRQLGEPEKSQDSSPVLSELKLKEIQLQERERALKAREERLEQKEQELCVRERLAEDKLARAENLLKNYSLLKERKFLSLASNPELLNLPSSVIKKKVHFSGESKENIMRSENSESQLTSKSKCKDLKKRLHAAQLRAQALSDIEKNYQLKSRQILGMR
As to conditions: at 0.1 µM.

In assay [5] the target is T3, Serine/threonine-protein kinase Nek2 (Homo sapiens). Particulars: at 1 µM.
Assay [6] deals with Serine/threonine-protein kinase Nek6 (Homo sapiens) (UniProt Q9HC98). As to conditions: at 0.1 µM.
Assay [7] has the same target. As to conditions: at 1 µM.
Assay [8] deals with Serine/threonine-protein kinase Nek7 (Homo sapiens) (UniProt Q8TDX7). Particulars: at 0.1 µM.
The target is the same in assay [9]. As to conditions: at 1 µM.
Assay [10] addresses T4, Serine/threonine-protein kinase Nek9 (Homo sapiens) (UniProt Q8TD19).
T4 sequence (whole entry): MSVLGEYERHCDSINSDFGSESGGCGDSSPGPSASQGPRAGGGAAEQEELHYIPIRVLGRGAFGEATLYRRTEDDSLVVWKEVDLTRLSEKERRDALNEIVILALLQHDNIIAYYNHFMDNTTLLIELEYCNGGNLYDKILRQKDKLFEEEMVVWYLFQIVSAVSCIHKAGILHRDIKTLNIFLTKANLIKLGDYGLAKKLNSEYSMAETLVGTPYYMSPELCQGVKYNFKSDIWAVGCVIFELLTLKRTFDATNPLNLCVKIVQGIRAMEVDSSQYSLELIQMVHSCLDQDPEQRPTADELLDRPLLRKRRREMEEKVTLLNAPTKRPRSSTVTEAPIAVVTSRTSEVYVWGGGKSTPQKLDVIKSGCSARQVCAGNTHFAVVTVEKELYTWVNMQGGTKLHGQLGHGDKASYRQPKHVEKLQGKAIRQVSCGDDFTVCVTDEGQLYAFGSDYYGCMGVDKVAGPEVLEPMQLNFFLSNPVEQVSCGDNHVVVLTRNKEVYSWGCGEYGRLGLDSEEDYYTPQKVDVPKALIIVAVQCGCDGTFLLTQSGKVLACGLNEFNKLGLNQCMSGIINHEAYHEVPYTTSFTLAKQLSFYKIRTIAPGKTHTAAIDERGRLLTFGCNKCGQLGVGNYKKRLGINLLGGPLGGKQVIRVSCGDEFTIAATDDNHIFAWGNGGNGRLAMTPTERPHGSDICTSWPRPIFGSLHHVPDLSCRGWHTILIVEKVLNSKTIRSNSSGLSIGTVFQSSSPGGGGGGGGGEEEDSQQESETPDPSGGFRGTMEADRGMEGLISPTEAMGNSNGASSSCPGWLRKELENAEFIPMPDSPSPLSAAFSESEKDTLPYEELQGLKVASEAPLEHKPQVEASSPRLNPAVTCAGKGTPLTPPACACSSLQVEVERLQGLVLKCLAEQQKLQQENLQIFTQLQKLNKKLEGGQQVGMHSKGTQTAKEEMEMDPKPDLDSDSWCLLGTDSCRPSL
Particulars: at 0.1 µM.

The values below come from ChEMBL document CHEMBL1961873, “Compounds: GSK PKIS; Assays: Nanosyn kinase panel” (2012).

Chain of Serine/threonine-protein kinase Nek6 (Homo sapiens) (Q9HC98 whole entry): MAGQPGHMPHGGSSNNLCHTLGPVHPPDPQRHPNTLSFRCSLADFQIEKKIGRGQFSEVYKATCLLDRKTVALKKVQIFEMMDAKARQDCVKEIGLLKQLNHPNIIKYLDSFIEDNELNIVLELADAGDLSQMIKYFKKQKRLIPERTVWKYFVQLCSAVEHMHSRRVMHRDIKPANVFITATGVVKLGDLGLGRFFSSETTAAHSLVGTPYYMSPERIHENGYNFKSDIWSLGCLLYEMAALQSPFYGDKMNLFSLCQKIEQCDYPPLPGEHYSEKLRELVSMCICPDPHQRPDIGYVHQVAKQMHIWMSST
Chain of Serine/threonine-protein kinase Nek7 (Homo sapiens) (Q8TDX7 whole entry, looked up): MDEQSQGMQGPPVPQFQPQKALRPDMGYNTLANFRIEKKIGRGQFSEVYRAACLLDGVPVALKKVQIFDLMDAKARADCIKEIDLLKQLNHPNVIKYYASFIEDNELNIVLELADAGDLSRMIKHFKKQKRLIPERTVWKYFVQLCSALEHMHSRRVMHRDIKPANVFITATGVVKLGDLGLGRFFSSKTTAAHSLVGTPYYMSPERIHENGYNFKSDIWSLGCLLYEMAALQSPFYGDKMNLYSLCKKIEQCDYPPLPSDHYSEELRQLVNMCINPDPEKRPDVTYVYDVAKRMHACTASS

As a reminder, the inhibition is the relative decrease from the control value, in per cent. Turning to `Nc1nonc1-c1nc2cnccc2n1C1CCCCC1`, the inhibition in assay [1] is 16.2%; in [2] it was -1.33%; in [3], 0.56%; in assay [4], -2.06%; in assay [5], -7.26%; in assay [6], 0.47%. In addition, the inhibition in assay [7] was -0.88%; in assay [8], 0.07%; in [9], -0.97%; in assay [10], -5.44%.
On to `NS(=O)(=O)c1ccc(-c2ccc3c(NC(=O)C4CC4)n[nH]c3c2)cc1`, for which the inhibition in [1] was found to be 3.02%; in assay [2] it was 1.11%; in [3] it was 1.6%; in assay [4], 3.54%; in assay [5], 2.84%; in [6], 1.03%. Besides, the inhibition in [7] amounted to 0.35%; in assay [8], 2.6%; in [9], 1.74%; in assay [10] it was 5.05%.
Take `CCn1c(-c2nonc2N)nc2c(C#CCN)ncc(OCCCN)c21`: the inhibition was 2.04% in [1]; -2.66% in assay [2]; -3.17% in assay [3]; -4.61% in [4]; -4.57% in assay [5]; -0.99% in assay [6]. For the same compound, the values for the inhibition in assay [7], in assay [8] and in assay [9] were -1.85%, -5.43% and -9.67%, respectively.
Turning to `COc1cc(C=NNc2ncnc3c2cnn3Cc2ccccc2)ccc1O`, the inhibition was -4.1% in [1]; -1.23% in [2]; -0.61% in assay [3]; -5.42% in assay [4]; -5.26% in assay [5]; -0.58% in [6]. The inhibition was -3.89% in assay [7], -6.27% in assay [8], -2.54% in [9] and 3.47% in assay [10].
On to `CCn1c(-c2nonc2N)nc2c(C#CC(C)(C)O)ncc(OC[C@@H]3CCCN3)c21`, for which the inhibition in assay [1] is 98.7%; in assay [2], 0.01%; in assay [3], 0.55%; in [4], 0.12%; in assay [5], 0.91%; in [6], 1.04%. In addition, the inhibition is 0.79% in assay [7], -0.99% in assay [8], -0.58% in assay [9] and -1.1% in assay [10].
As to `Cc1cc(-c2ccco2)cc(C)c1/C=C/c1cncc(-c2nn[nH]n2)c1`, the inhibition worked out at 3.83% in assay [1]; 1.34% in [2]; 1.67% in [3]; 1.03% in assay [4]; 1.44% in assay [5]; 0.53% in assay [6]. Besides, the inhibition in [7] was -0.1%; in assay [9] it was 0.89%; in assay [10], 3.25%.
Consider `COc1cccc(COc2cc(-n3cnc4ccccc43)sc2C(N)=O)c1`, for which the inhibition in assay [1] is -7.06%; in assay [2], 0.41%; in assay [3], 4.13%; in assay [4], 8.56%; in assay [5] it was 1.43%; in assay [6], 1.63%. The inhibition is -0.37% in assay [7], 0.3% in assay [8], 0.66% in assay [9] and 0.4% in [10].
Regarding `CCn1c(-c2nonc2N)nc2c(C#CC(C)(C)O)ncc(OCC3CCNCC3)c21`, the inhibition in [1] came out at 99.1%; in [2] it was 2.19%; in [3] it was 3.24%; in assay [4] it was 3.86%; in assay [5] it was 3.71%; in assay [6] it was 3.46%. The inhibition in [7] is 4.94%; in assay [8] it was 3.99%; in [9], 3.34%; in assay [10], 5.3%.
Take `Fc1ccc(-c2ncn(C3CCNCC3)c2-c2ccnc(Oc3ccccc3)n2)cc1`: the inhibition in assay [1] is 3.7%; in [2] it was 1.07%; in assay [3], 1.73%; in assay [4], 3.29%; in assay [5], 1.85%; in [6], 7.63%. Further, the inhibition in assay [7] was determined as 2.1%; in [8], 2.34%; in [9], 6.68%; in [10] it was 2.53%.
For the compound `NC(=O)c1sc(-n2cnc3cc(C(F)(F)F)ccc32)cc1OCc1ccccc1Br`, the inhibition was 3.62% in assay [1]; 1.03% in assay [2]; 1.9% in assay [3]; 2.62% in assay [4]; 3.63% in [5]; -1.58% in assay [6]. Further, the inhibition in assay [7] is -0.03%; in [8], -3.9%; in assay [9] it was 3.69%; in [10], 8.36%.
Take `COc1cccc(-n2ncc3c(N/N=C/c4ccncc4)ncnc32)c1`: the inhibition was determined as 9.13% in assay [1]; 3.6% in [2]; 12.5% in [3]; 5.11% in assay [4]; 5.47% in assay [5]; 4.03% in assay [6]. Besides, the inhibition in [7] amounted to 3.93%; in [8], 2.45%; in assay [9], 3.46%; in [10] it was 7.16%.
For `NS(=O)(=O)c1ccc(N/C=C2\C(=O)Nc3ccc4ncsc4c32)cc1`, the inhibition was found to be 41.9% in assay [1]; 2.04% in [2]; 3.28% in [3]; 6.71% in [4]; 8.52% in assay [5]; 1.42% in assay [6]. Moreover, the inhibition was determined as 4.37% in assay [7], 1.21% in assay [8], 7.53% in assay [9] and 5.84% in assay [10].
Regarding `COc1cc2c(cc1Nc1nc(Nc3ccsc3C(N)=O)c3cc[nH]c3n1)N(C(=O)CN(C)C)CCC2`, the inhibition in assay [1] is 9.27%; in assay [2], 0.09%; in assay [3] it was 0.97%; in assay [5], 6.67%; in assay [6] it was 1.52%; in [7], -0.11%. In addition, the inhibition came out at 1.7% in [8], 9.62% in assay [9] and 1.89% in assay [10].
On to `CCn1c(-c2nonc2N)nc2c(C#CC(C)(C)O)nc(O[C@@H](CN)c3ccccc3)cc21`, for which the inhibition in assay [1] is 98.9%; in [2], 1.61%; in [3], 17.2%; in assay [4], 5.29%; in assay [5] it was 33.5%; in [6], 0.93%. Also, the inhibition is -0.92% in [7], 1.12% in [8], 0.58% in [9] and 3.66% in assay [10].
